# Results as given in ChEMBL document CHEMBL4513216, “Probing the Open Global Health Chemical Diversity Library for Multistage-Active Starting Points for Next-Generation Antimalarials” (ACS Infect Dis, 2020).
# The campaign covered roughly 69,000 compounds. About 8,600 (12%) showed an effect of 50% or more. The full list was thinned out, with strong results kept by preference.
# Tested on: Plasmodium berghei
# Assay: Screen against P. berghei liver stage (PbLuc), transformed with Luciferase, at 10uM
# Format: functional, HepG2
# Conditions: tested at 10 uM
row,SMILES,INHIBITION
1,Cn1c(C(=O)Nc2nc[nH]n2)cc2ccccc21,41.9%
2,CCOC(=O)C1CCN(C(=O)CN2CCCC2c2cc(C)no2)CC1 (centres undefined),-15.1%
3,CCC(Nc1cccc(OC)c1)C(=O)NCc1ccc2[nH]c(=O)[nH]c2c1 (centres undefined),-0.27%
4,O=C(Nc1cn[nH]c1)c1ccncc1,35.95%
5,CN1CCOC(CNCCOc2ccc(C#N)cc2)C1 (centres undefined),71.1%
6,O=C(CC1CC1)NCc1cn2c(n1)CN(Cc1cccnc1)CC2,33.4%
7,CCCc1cc(C(=O)N2CC(c3ccncc3)C2)ccn1,8.64%
8,CNC(=O)COc1ccc(CNc2cncc(-n3cccn3)n2)cc1,23.4%
9,CN(C)CCN1CCN(C)c2nc(-c3ccccc3)ncc2C1=O,59%
10,O=C(COc1cccc2c1CCC2=O)NCc1ccccc1Cl,50%
11,COc1cccc2c1N(CC(=O)Nc1ccc(Br)cn1)CCC2,66.7%
12,CCN1CCN(CCNC(=O)c2sc(C)nc2C)CC1,1.75%
13,CN1CCCN(c2ncnc(N3CCOCC3)c2N)CC1,32.2%
14,O=c1cc(Cn2ccnc2)nc2n1CCCN(Cc1ccco1)C2,8.85%
15,Cc1cccc(C)c1OCC(=O)NC(C)c1nnc2n1CCC2 (centres undefined),-29.2%
16,CCc1nc2n(n1)CC(NCCC(=O)Nc1cc(C)on1)CC2 (centres undefined),7.08%
17,COc1ccc(CN2CCc3ncnc(OC(C)C)c3CC2)cc1,56.7%
18,O=c1cc(C2CCNCC2)nc(CCCc2ccccc2)[nH]1,22.7%
19,Cc1nc(CCNC(=O)c2cc(C(C)C)nn2C)sc1C,81%
20,CN1CC(=O)N(c2ccsc2)CC12CCN(Cc1cnn(C)c1)C2 (centres undefined),-13%
21,COCCCC1(CO)CCCN(C(=O)c2cnc3c(c2)CCCC3)C1 (centres undefined),35.9%
22,Cc1cnn(CC2CCCN2C(=O)CCc2ccc3c(c2)OCO3)c1 (centres undefined),9.64%
23,CN(C)c1nc2c(c(N(C)C)n1)CCN(C(=O)CN1C[C@H]3CC[C@@H]1C3)C2,11.7%
24,Cc1cc(CC(=O)N2CCc3cc(Br)sc3C2)n[nH]1,-37.6%
25,Cc1n[nH]c(C)c1Sc1ccccc1NC(=O)N1CCN(C)CC1,61.2%
26,CN(Cc1csc(-c2cccs2)n1)CC(O)CO (centres undefined),51.5%
27,c1cncc(COCc2nnc3n2CCN(CC2CC2)C3)c1,-15.7%

row,SMILES,INHIBITION
1,CCS(=O)(=O)Nc1ccc2c(c1)OCC(C)(C)C(=O)N2C,25.8%
2,CSc1nccc(N2CCC3(CCCN(Cc4cccc(C)c4)C3)C2)n1 (centres undefined),69.9%
3,CCOc1ncccc1NC(=O)NC1CCN(c2ncccn2)CC1,-19.9%
4,Cc1ccc(C)c2c(C)c(C(=O)NCCCn3ccnn3)[nH]c12,47.2%
5,CCOCC(=O)NS(=O)(=O)c1ccc(F)cc1C(F)(F)F,0.0944%
6,CCC(C)N(Cc1sccc1C)C(=O)c1ccc2cccnc2n1 (centres undefined),11.2%
7,Cc1ccc(CN2CCC(NC(=O)c3scnc3C)CC2)cc1,40.9%
8,Cc1ccc(-c2nc3cc(S(=O)(=O)N4CCCC4)ccc3n2C)o1,14.1%
9,CCN1CCC2(CC1)CN(C(=O)c1cccnc1)c1ccc(Cl)cc12,60.2%
10,Cc1ccc(CC(=O)NC2CCN(c3cccc(Cl)c3)C2)cn1 (centres undefined),42.7%
11,Cc1csc(C(C)(C)NCCOc2ccc(CC#N)cc2)n1,58.1%
12,CCc1nc(C(=O)N2CCN(C)CC2)nn1-c1ccccc1Cl,34.7%
13,CN(C)S(=O)(=O)N1CCC(C(O)c2ccc(Cl)cc2)CC1 (centres undefined),-9.8%
14,Cc1ccc(C(=O)N2CCC3(CCN(Cc4ccccn4)C3=O)C2)cn1 (centres undefined),22.5%
15,Cc1ccc(-n2nnc(C(=O)NC(C)C)c2C2CC2)cc1,15.5%
16,COc1cc(COCC2CCN(Cc3cccnc3)CC2)cc(OC)c1,5.11%
17,Cc1nn(-c2ccccc2)nc1C(=O)N1CCCC(n2cccn2)C1 (centres undefined),17.4%
18,CN(Cc1ccon1)C(=O)C1CC(=O)N(Cc2cccnc2)C1 (centres undefined),-49.3%
19,O=C1C[C@H]2[C@@H](CCN2C(=O)Cc2ccsc2)N1Cc1cccnc1,62.9%
20,COc1ccc(CC(=O)N2CCCC(c3cc(C)[nH]n3)C2)cc1 (centres undefined),28.62%
21,CC(=O)c1cccc(NC(=O)NCCCc2nc(C(C)C)no2)c1,-34.8%
22,CN1CC(C(=O)NCc2cccnc2OCC(F)(F)F)CC1=O (centres undefined),44.9%
23,Cc1ccc(Cl)cc1N1CCN(CC(=O)NC(C)c2ccco2)CC1 (centres undefined),26.8%
24,Nc1nccnc1C(=O)NC1CCN(Cc2ccccc2)C1 (centres undefined),-14.5%
25,O=C(NCc1ncc(-c2ccccc2)o1)NC1CCC(O)CC1 (centres undefined),61.9%
26,CN(Cc1cccs1)C1CCC[C@@H]2CN(C(N)=O)C[C@H]12 (some centres undefined),39.3%
27,Cc1ccccc1CSc1nc(N)cc(N2CCCC(O)C2)n1 (centres undefined),15.2%
